# Rtt109 Vps75 = inhibitors of Candida albicans Rtt109/Vps75 histone acetyltransferase | inhibition, % at 34.9 µM | 330,000 compounds, 0.16% hits | AID 540336 | Q5AAJ8 | purified Rtt109/Vps75, ThioGlo CoA-SH fluorescence, 4 h;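 active means inhibition of at least 50% in every replicate; inconclusive means best replicate reaches 50% inhibition but some replicates fall short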
# PKA-R2B act = PKA-R2B complex activation. P22694+P31323. PKA-R2B holoenzyme dissociation, Cy5-IP20 fluorescence polarization; R2B truncated from residue 108, S112A mutant; 0% DMSO only, 100% 113 µM cGMP. activation, % at 11.4 µM. 340,000 compounds, 0.079% hits. AID 504700;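 active means activation above a cutoff set at the mean over all compounds plus 3 SD, cut at about 18% in these data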;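 further: higher means more holoenzyme dissociation and a rise in polarization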
# Target sequence (P31323 whole entry, looked up, other chains not shown, the tested form may be a part): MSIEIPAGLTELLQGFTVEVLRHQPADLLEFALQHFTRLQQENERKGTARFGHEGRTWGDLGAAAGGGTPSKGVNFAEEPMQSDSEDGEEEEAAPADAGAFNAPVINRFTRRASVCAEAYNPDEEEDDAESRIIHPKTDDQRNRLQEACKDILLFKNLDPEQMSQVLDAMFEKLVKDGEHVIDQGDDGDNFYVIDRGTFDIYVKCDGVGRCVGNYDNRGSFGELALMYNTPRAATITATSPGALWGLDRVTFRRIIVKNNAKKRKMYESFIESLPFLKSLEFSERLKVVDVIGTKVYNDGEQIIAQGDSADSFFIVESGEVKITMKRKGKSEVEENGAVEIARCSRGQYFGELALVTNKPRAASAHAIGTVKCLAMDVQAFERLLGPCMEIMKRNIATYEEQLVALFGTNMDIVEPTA
# PKA-R1A act = PKA-R1A complex activation; P00514+P68181; PKA-R1A dissociation, Cy5-IP20 fluorescence polarization; scaled: DMSO 0%, 113 µM cGMP 100%; activation, % at 11.4 µM; 340,000 compounds, 0.083% hits;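 active means percent activation above the mean of all tested compounds plus 3 SD, cut at about 19% in these data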;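 further: higher means more PKAc released from R1A so a rise in polarization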
# HDAC3 inhib = inhibitors of human histone deacetylase 3. recombinant HDAC3, fluorogenic peptide/trypsin coupled, fluorescence. inhibition, % at 8.3 µM. 320,000 compounds, 0.15% hits. AID 2718; in the data active means inhibition above about 26%, passing the limit was not always enough; inconclusive means no clear call, values can overlap the other calls
# Numbers without * were called inactive; ? = inconclusive; / = not tested or not shown. Rows were chosen to be rich in hits. Some 0.43% of all compounds tested hit in one or more screens of this group.
SMILES,Rtt109 Vps75,PKA-R2B act,PKA-R1A act,HDAC3 inhib
COc1ccc(NC(=O)CNS(=O)(=O)c2cccs2)c(OC)c1,63*,0,-4,-4
O=C(/C=C/c1ccccc1)Nn1c(-c2cccs2)nc2ccccc2c1=O,-5,1,0,3
O=C(CSc1ccc2c(c1)OCCO2)NC(=O)Cc1ccccc1,6,4,0,8
Cc1ccc(C(=O)NCC(=O)OCc2nnc(-c3ccc([N+](=O)[O-])cc3)o2)s1,6,-2,3,-13
CN(C1CCCC1)C1CCN(C(=O)CNC(=O)/C=C/c2ccccc2)CC1,-2,2,-10,3
CC(C)OCCCNC(=O)c1cc(-c2cccnc2)nc2ccccc12,16,-4,4,5
Cc1cccc2sc(N(CCCN(C)C)C(=O)CCc3ccccc3)nc12,58*,-1,0,/
CCOc1cc(S(=O)(=O)N2CC=C(c3ccc(F)cc3)CC2)c(OCC)cc1-n1cnnn1,-7,-4,-1,-4
COc1cc(C)nc(-c2csc(C)n2)n1,-1,3,-11,-6
Cc1cccc(CS(=O)(=O)c2nnc([C@H](Cc3ccccc3)NC(=O)OC(C)(C)C)o2)c1,6,-9,-3,61*
COc1ccc(S(=O)(=O)n2nc(OC(=O)c3ccccc3)cc2N)cc1,-2,5,-4,54*
Cc1ccc(C(=O)CSc2nc(O)cc(=O)[nH]2)cc1C,-1,7,3,30*
Cc1ccc2nc3sc(C(=O)N4CCOCC4)c(N)c3cc2c1,-22,-4,4,-2
Cc1ccc(S(=O)(=O)Nc2ccc(C(OC(=O)c3ccccc3[N+](=O)[O-])(C(F)(F)F)C(F)(F)F)cc2)cc1,41,-20,-10,31*
COC(=O)C1=C(C)NC2=C(C(=O)CCC2)C1c1ccc(-c2ccsc2C(=O)OC)o1 (stereo not drawn),?,-1,-1,32*
O=C(CNc1ccc(Br)cc1)NC(=O)NC1CCCCC1,4,-6,-13,/
O=C(CNC(=O)c1ccncc1)N/N=C/c1cccc([N+](=O)[O-])c1,51*,-2,-6,2
C#CCOCCOCCOCCNc1nc(N2CCN(C(=O)CCCCCCCCCCNC(=O)[C@H](CCCCN)n3cc(C)nn3)CC2)nc(N2CCN(C(=O)CCCCCCCCCCNC(=O)[C@@H]([C@H](C)CC)n3cc(CCCCCN)nn3)CC2)n1,?,3,8,31*
COC(=O)C1=C(C)NC(=O)NC1c1ccc(-c2ccc(Cl)cc2)o1 (stereo not drawn),3,1,5,45*
CN(C)S(=O)(=O)NCCNC(=O)c1cc(OCC(F)(F)F)ccc1OCC(F)(F)F,/,-9,-8,0
Cc1cccc(NC(=O)CCN2C(=O)c3ccccc3C2=O)c1,59*,3,16,2
CCCn1nnnc1SCC(=O)c1ccc2c(c1)OCCO2,-5,10,-4,50*
CC1CCCCC1N(C)C1CCN(C(=O)CNC(=O)/C=C/c2cccc(Cl)c2)CC1 (stereo not drawn),51*,-16,-10,0
CC(C)(C)N(Cc1ccccc1)C(=O)COC(=O)CSc1ccc([N+](=O)[O-])cc1,0,6,0,5
C#CCOCCOCCOCCNc1nc(N2CCN(C(=O)CCCCCCCCCCNC(=O)[C@H](CCCCN)n3cc(C[C@@H](C)CC)nn3)CC2)nc(N2CCN(C(=O)CCCCCCCCCCNC(=O)[C@H](CCCCN)n3cc(C[C@@H](C)CC)nn3)CC2)n1,6,-2,-1,53*
SMILES,Rtt109 Vps75,PKA-R2B act,PKA-R1A act,HDAC3 inhib
COc1cccc(/C=C2/Sc3ccc(C(=O)NCCN4CCCC4)cc3NC2=O)c1,55*,0,4,9
N#Cc1c(-c2ccccc2)nc(SCC(=O)N2c3ccccc3Sc3ccccc32)[nH]c1=O,58*,11,11,4
Cc1cc(C)cc(N2C(=O)CC(Sc3ncn[nH]3)C2=O)c1 (stereo not drawn),-4,0,-1,29*
CC(C)C[C@H](NC(=O)c1nc[nH]c1C(=O)NCC(=O)OC(C)(C)C)C(=O)OC(C)(C)C,-28,-14,-5,30*
CC(C)(C)OC(=O)NCCCCCNC(=O)c1[nH]cnc1C(=O)N[C@@H](Cc1ccccc1)C(=O)OC(C)(C)C,14,-14,1,28*
Nc1cc(OC(=O)c2ccc(F)cc2)nn1S(=O)(=O)c1ccccc1,-6,-10,-15,59*
Cc1ccc(NC(=O)CN(c2ccc(Cl)cc2)S(=O)(=O)c2cc([N+](=O)[O-])ccc2Cl)c(C)c1,-10,/,/,5
COc1ccc(CCC(=O)NCCNC(=O)CCc2ccc(OC)cc2)cc1,0,3,-2,5
c1ccc(-c2nnc3oc(-c4cccs4)nn23)cc1,/,4,15,/
COc1ccc(N/C=C/C(=C(C#N)C#N)N(C)C)cc1,-8,/,/,9
CC(C)(C)c1cc(-c2nc(N)nc(N)n2)c(O)c(C(C)(C)C)c1,?,-13,-9,29*
C=CC[C@@H](CC(=O)N(CCO)Cc1ccccc1)C(=O)N[C@H](C)COC(=O)[C@@H](CC=C)Cc1ccc(F)cc1,2,-6,-1,8
COc1cccc(NC(=O)C2CCN(C(=O)NC3CCCCC3)CC2)c1,-6,13,0,-3
CC(C)CCCCCCNC(=S)Nc1ccc(S(=O)(=O)N2CCOCC2)cc1,48,-5,-10,29*
O=c1[nH]c2ccccc2c2oc(CCl)nc12,78*,12,5,3
COc1ccc(N2C(=O)CSC2c2ccc(F)c(F)c2)cc1 (stereo not drawn),-5,-4,6,-3
CCCCCc1ccc(OCCCC[n+]2cccc(C)c2)c(CCCCC)c1,73*,3,2,7
Oc1ccc(Cl)cc1CNc1cnc2ccccc2c1,-3,-5,-7,-2
CCN(C(=O)CSc1nc2cc(S(=O)(=O)N(CC)CC)ccc2n1CC)C1CCS(=O)(=O)C1 (stereo not drawn),-8,3,-1,-6
O=C(NC1CCCCCC1)c1c(O)nc2sccn2c1=O,-4,-6,3,/
